30 compounds from PubChem BioAssay (NCATS) can be followed below.

The structures appear in SMILES notation. Several values for one entry are separate records, joined by “and”; a condition that tells them apart may be missing. Equal entries are not always repeated. Inconclusive results are not listed. Unmarked numbers belong to inactive results. Activity calls are given as the source filed them. Calls come from the whole dose curve; as a rule, active = well fitted curve in the direction sought with a large enough effect; inconclusive = small, poorly fitted or top-dose-only effect, or another doubt; inactive = no such curve, though single readings can be large; an effect the other way counts as inactive or inconclusive.

The target of assay [1] is Cellular tumor antigen p53 (Homo sapiens) (UniProt P04637). The assay can be described thus: Primary qHTS for small molecule compounds that upregulate eGFP-tagged delta133p53alpha (in N-terminal) cells. (AID 2060322).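 For activation: cells pre-induced with doxycycline then dosed without doxycycline; series mostly up to about 56 µM; 0% = DMSO vehicle and 100% = reference activator.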 Note: nearly all actives have a fitted effect of over 75% in size. Note: potency is the fitted concentration of half-maximal effect. The following applies: NCI-H358 eGFP-delta133p53alpha fluorescence, 24 h; activation: hits give high values. The method, boiled down: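 NCI-H358 cells pre-induced 24 h with 10 ng/ml doxycycline for eGFP-delta133p53alpha, plated dox-free and exposed 24 h at 37C to titrated compounds. Fixed, Hoechst-stained; gated GFP peak intensity by laser scanning cytometry, normalized to DMSO (0%) and 57.5 uM 5-azacytidine (100%).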
Background: In qHTS, concentration-response curves come from the screen itself.

Assay [2] deals with Aldehyde dehydrogenase, mitochondrial (Homo sapiens) (UniProt P05091). Kind of assay: qHTS for Inhibitors of the Aldehyde Dehydrogenase Family (ALDH2) Primary screen (AID 2061308).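 Note: plate controls were vehicle for no effect and reference inhibitor for full effect; nearly all actives have a fitted effect of over 55% in size.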
Assay [3] deals with Retinaldehyde dehydrogenase 3 (Homo sapiens) (UniProt P47895). Kind of assay: qHTS for Inhibitors of the Aldehyde Dehydrogenase Family (ALDH1A3) Validation screen (AID 2061312). Note: % is set by controls: 0 for no effect and ±100 for the full control effect; nearly all actives have a fitted effect of over 45% in size.
Assay [4] shares this target. Kind of assay: qHTS for Inhibitors of the Aldehyde Dehydrogenase Family (ALDH1A3) Primary screen (AID 2061315).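 Note: plate controls were DMSO vehicle for no effect and reference inhibitor for full effect.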

Cellular tumor antigen p53 (Homo sapiens), sequence (P04637 whole entry, looked up): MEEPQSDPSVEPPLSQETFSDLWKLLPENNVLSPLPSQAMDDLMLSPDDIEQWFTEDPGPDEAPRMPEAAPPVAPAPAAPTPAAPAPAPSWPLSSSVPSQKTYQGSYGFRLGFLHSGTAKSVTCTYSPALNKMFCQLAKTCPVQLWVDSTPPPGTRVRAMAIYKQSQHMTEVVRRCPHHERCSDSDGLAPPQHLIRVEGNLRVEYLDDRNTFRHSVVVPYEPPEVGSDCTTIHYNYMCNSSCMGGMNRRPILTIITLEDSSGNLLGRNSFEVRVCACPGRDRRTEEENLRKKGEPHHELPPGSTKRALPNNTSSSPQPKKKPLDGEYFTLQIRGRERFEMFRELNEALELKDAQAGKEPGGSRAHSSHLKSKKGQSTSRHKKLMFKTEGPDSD

On to `CC1=C(C(=O)Nc2cc(Cl)ccc2Cl)C(c2ccco2)C2=C(CCCC2=O)N1` (stereo not given), for which the activation in assay [1] was 17.7%. The Potency entry in assay [2], in assay [3] and in assay [4] was “inactive” in each case.
Take `O=C1NC(=O)C(c2cn3c4c(cccc24)CCC3)C1c1c[nH]c2ccccc12` (stereo not given): the activation in assay [1] is 18.6%. Moreover, the Potency result in assay [2], in assay [3] and in assay [4] was “inactive” each time.
With `COc1ccc(Oc2cc(C)c(-c3csc(NC(=O)c4ccncc4)n3)c(C)c2)cc1`, the activation in assay [1] was 11%. Besides, the Potency result in assay [2], in assay [3] and in assay [4] was “inactive” throughout.
As for `CC(C)(C)c1ccc2c(c1)CC[C@H]2NC(=O)Nc1cccc2[nH]ncc12`, the activation in assay [1] was -6.68%. The Potency entry in assay [2], in assay [3] and in assay [4] was “inactive” throughout.
Turning to `COc1ccc2[nH]c3c(-c4cccc5ccccc45)nccc3c2c1`, the Potency in assay [1] is 26.9 µM (active). Moreover, the Potency result in assay [2], in assay [3] and in assay [4] was “inactive” in each case.
Turning to `CC(C)(C)c1ccc(-c2nc3c(N4CCN(Cc5ccc6nccnc6c5)CC4)cccc3[nH]2)cc1`, the activation in assay [1] is -2.86%. In addition, the Potency result in assay [2], in assay [3] and in assay [4] was “inactive” in each case.
Turning to `Clc1cccc(-c2nnnn2Cc2cccnc2)c1Cl`, the activation in assay [1] is 12.9% and -2.86%. For the same compound, the Potency entry in assay [2], in assay [3] and in assay [4] was “inactive” in each case.
Take `Cn1cc(S(=O)(=O)c2ccc(Cl)cc2)c2cccc(N3CCNCC3)c21`: the activation in assay [1] is 3.34%. The Potency entry in assay [2], in assay [3] and in assay [4] was “inactive” each time.
Regarding `COc1c(C)cnc(Cn2cc(C#CCC(C)(C)O)c3c(Cl)nc(N)nc32)c1C`, in assay [1], the activation is -10%. In addition, the Potency entry in assay [2], in assay [3] and in assay [4] was “inactive” throughout.
With `CC(=O)NC[C@H]1CN(c2ccc(N3CCSCC3)c(F)c2)C(=O)O1`, in assay [1], the activation was 0%. In addition, the Potency result in assay [2], in assay [3] and in assay [4] was “inactive” each time.
`c1ccc(-c2csc(N3CCOCC3)n2)cc1`: the activation in assay [1] is -7.16%. Besides, the Potency entry in assay [2], in assay [3] and in assay [4] was “inactive” in each case.
Take `CC(C)(C)NCC(O)COc1cccc2c1CCCC2=O` (stereo not given): in assay [1], the activation is -7.64%. The Potency result in assay [2], in assay [3] and in assay [4] was “inactive” throughout.
Take `CCOc1ccc(-c2nc(-c3cccc4c3CCC4NCCO)no2)cc1OCC` (stereo not given): in assay [1], the activation is -0.955%. In addition, the Potency entry in assay [2], in assay [3] and in assay [4] was “inactive” each time.
Take `CC1=C(/C=C/C(C)=C\C=C\C(C)=C/C(=O)O)C(C)(C)CCC1`: in assay [1], the activation is 11.5%. Further, the Potency result in assay [2], in assay [3] and in assay [4] was “inactive” each time.
For `COc1ccc(C2(CNC(=O)c3ccc(NC(=O)c4ccco4)cc3)CCOCC2)cc1`, in assay [1], the activation is 5.25%. Besides, the Potency entry in assay [2], in assay [3] and in assay [4] was “inactive” in each case.
Turning to `CNS(=O)(=O)CC1CCC(N(C)c2ncnc3[nH]ccc23)CC1` (stereo not given), the activation in assay [1] is -0.477%. Besides, the Potency entry in assay [2], in assay [3] and in assay [4] was “inactive” in each case.
For `COc1cc(CCc2cc(NC(=O)c3ccc(N4CC(C)NC(C)C4)cc3)n[nH]2)cc(OC)c1` (stereo not given), the activation in assay [1] was 3.34%. Moreover, the Potency entry in assay [2], in assay [3] and in assay [4] was “inactive” throughout.
Turning to `Cc1cc(C)nc(SCC(=O)Nc2ncc(Cc3cccc4ccccc34)s2)n1`, the activation in assay [1] was -8.11%. Also, the Potency entry in assay [2], in assay [3] and in assay [4] was “inactive” in each case.
With `COc1cccc(-c2ccc([C@@H](Oc3cc(-c4ccc(C[C@H](N)C(=O)O)cc4)nc(N)n3)C(F)(F)F)cc2)c1`, the activation in assay [1] is -13.4%. Moreover, the Potency result in assay [2], in assay [3] and in assay [4] was “inactive” throughout.
In the case of `OC1(CN2CCC(COc3noc4cccc(O[C@@H]5CCOC5)c34)CC2)CCOCC1`, the activation in assay [1] was 3.82%. Also, the Potency entry in assay [2], in assay [3] and in assay [4] was “inactive” each time.
As for `CC(C)(CO)c1cc2cc(NC(=O)C3(c4ccc5c(c4)OC(F)(F)O5)CC3)c(F)cc2n1CC(O)CO` (stereo not given), the activation in assay [1] was 17.7%. The Potency entry in assay [2], in assay [3] and in assay [4] was “inactive” in each case.
Take `CCN(CC)CCCS(=O)(=O)N[C@H](CCc1ccccc1)c1nc(Cc2ccc(Br)cc2)no1`: the activation in assay [1] was 7.64%. In addition, the Potency entry in assay [2], in assay [3] and in assay [4] was “inactive” throughout.
For `O=C(O)c1ccc(S(=O)(=O)N(Cc2ccc(OC(F)(F)F)cc2)c2ncc(C(F)(F)F)cc2Cl)cc1`, in assay [1], the activation was -2.86%. Further, the Potency result in assay [2], in assay [3] and in assay [4] was “inactive” each time.
Regarding `CCCNCCOc1ccc(NC(=O)c2c[nH]c3c2C(=O)CCC3)cc1F`, the activation in assay [1] is -0.955%. Moreover, the Potency entry in assay [2], in assay [3] and in assay [4] was “inactive” each time.
For `COC(=O)CC1CC(c2ccc(O)cc2)=NO1` (stereo not given), the activation in assay [1] was -0.955%. In addition, the Potency result in assay [2], in assay [3] and in assay [4] was “inactive” each time.
Turning to `Cn1c(CO)c(-c2ccccc2)c2cc([N+](=O)[O-])ccc21`, the activation in assay [1] was -4.77%. Besides, the Potency result in assay [2], in assay [3] and in assay [4] was “inactive” each time.
Regarding `Cc1oc2ccccc2c1CNC(=O)NCc1cccs1`, the activation in assay [1] was -8.59%. The Potency result in assay [2], in assay [3] and in assay [4] was “inactive” throughout.
Regarding `CC(=O)N(C)C1(c2ccccc2)CCN(CCC[C@]2(c3ccc(Cl)c(Cl)c3)CCCN(C(=O)c3ccccc3)C2)CC1`, the activation in assay [1] is 16.9%. The Potency entry in assay [2], in assay [3] and in assay [4] was “inactive” each time.
Consider `Cc1cc(C(=O)Cn2cc(C#N)ccc2=O)c(C)n1Cc1ccccc1`, for which the activation in assay [1] is 6.21%. The Potency entry in assay [2], in assay [3] and in assay [4] was “inactive” throughout.
With `CN[C@@H]1[C@@H](O)[C@@H](O[C@@H]2[C@@H](O)[C@H](O[C@H]3O[C@H](CN)[C@@H](O)[C@H](O)[C@H]3O)[C@@H](N)C[C@H]2NC(=O)[C@@H](O)CN)OC[C@]1(C)O`, the activation in assay [1] was -2.86%. In addition, the Potency result in assay [2], in assay [3] and in assay [4] was “inactive” throughout.
